The supplement of paper PMC6411743
± gives the standard deviation of the averaged measurements. The full data set covers some 5,400 targets. This sample favours those with the largest changes.

Compound: Nc1nc2c(ncn2[C@@H]2O[C@H](COP(=O)(O)OP(=O)(O)OP(=O)(O)O)[C@@H](O)[C@H]2O)c(=O)[nH]1 [guanosine triphosphate]
Test: NP40-soluble protein abundance relative to vehicle (solubility fold change) (ratio); higher = more soluble protein in presence of GTP
Procedure: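 Solubility proteome profiling in Jurkat crude lysate. Lysate was treated with Mg-GTP (0.1-10 mM) for 10 min at room temperature and 3 min at 37 °C, then solubilised with 0.8% NP40 and benzonase, followed by ultracentrifugation. Proteins were quantified by TMT10 LC-MS/MS; the value is the NP40-soluble abundance relative to the NP40-processed vehicle, from 3 independent experiments.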

UniProt Q9H832, sequence (Q9H832 whole entry): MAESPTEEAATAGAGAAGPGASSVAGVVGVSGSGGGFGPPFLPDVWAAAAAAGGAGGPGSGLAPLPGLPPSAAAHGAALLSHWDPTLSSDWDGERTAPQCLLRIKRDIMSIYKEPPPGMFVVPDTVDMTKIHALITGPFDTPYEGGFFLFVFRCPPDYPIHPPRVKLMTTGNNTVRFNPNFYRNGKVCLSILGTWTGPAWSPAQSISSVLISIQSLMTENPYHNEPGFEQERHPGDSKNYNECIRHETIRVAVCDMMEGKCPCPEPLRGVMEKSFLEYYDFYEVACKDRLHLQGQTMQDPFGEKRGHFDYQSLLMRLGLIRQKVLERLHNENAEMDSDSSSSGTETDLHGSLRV
UniProt Q96BS2, sequence (Q96BS2 whole entry): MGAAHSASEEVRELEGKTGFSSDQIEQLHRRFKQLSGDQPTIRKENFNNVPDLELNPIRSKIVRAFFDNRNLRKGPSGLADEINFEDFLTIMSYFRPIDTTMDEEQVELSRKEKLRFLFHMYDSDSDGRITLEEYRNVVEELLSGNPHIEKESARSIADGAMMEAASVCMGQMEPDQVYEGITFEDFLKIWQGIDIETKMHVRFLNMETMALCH
UniProt Q9BTE7, sequence (Q9BTE7 whole entry): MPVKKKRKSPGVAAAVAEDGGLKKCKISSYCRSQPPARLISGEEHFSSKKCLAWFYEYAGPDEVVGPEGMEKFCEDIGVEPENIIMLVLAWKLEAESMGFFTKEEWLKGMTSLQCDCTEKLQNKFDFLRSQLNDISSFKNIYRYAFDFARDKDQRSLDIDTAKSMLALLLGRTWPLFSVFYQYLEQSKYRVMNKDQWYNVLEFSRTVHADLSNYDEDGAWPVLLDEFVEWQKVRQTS
UniProt Q9UNX4, sequence (Q9UNX4 whole entry): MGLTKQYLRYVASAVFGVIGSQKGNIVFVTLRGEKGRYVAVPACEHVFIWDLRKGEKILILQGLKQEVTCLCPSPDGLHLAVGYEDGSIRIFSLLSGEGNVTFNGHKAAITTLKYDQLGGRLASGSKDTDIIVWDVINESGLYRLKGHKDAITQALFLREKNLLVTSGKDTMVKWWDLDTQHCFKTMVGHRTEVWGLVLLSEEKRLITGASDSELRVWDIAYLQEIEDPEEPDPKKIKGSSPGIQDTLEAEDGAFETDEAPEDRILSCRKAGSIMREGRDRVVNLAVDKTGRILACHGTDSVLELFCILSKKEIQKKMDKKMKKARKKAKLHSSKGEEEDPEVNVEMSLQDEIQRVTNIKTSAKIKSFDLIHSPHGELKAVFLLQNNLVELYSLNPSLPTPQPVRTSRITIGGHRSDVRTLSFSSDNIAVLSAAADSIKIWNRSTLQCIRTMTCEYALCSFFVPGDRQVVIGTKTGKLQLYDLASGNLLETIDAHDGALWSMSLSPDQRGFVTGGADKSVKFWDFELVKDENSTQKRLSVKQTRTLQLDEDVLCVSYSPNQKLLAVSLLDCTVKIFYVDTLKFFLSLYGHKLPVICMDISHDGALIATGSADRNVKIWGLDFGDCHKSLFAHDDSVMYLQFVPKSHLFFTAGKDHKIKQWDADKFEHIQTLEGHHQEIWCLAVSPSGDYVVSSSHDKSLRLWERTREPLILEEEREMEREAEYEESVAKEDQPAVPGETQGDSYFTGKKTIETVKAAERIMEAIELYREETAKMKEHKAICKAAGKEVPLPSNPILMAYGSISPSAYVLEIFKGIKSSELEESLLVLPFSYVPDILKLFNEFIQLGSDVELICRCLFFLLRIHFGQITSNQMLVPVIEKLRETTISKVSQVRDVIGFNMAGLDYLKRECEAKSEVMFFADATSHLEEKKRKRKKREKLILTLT

Target	NP40-soluble protein abundance (concentration: 0.1mM)	NP40-soluble protein abundance (concentration: 0.5mM)	NP40-soluble protein abundance (concentration: 1mM)	NP40-soluble protein abundance (concentration: 2mM)	NP40-soluble protein abundance (concentration: 4mM)	NP40-soluble protein abundance (concentration: 6mM)	NP40-soluble protein abundance (concentration: 8mM)	NP40-soluble protein abundance (concentration: 10mM)
TESC (UniProt Q96BS2)	1.01 ± 0.035	0.983 ± 0.071	0.985 ± 0.095	0.968 ± 0.16	0.907 ± 0.074	0.932 ± 0.092	0.926 ± 0.073	0.915 ± 0.09
UniProt Q9H832|Q9H832-2	1.04 ± 0.06	0.987 ± 0.061	0.9687 ± 0.0042	1.12 ± 0.056	0.927 ± 0.013	0.934 ± 0.043	0.91 ± 0.034	0.963 ± 0.064
UniProt Q9H8Y8|Q9H8Y8-3	0.893 ± 0.088	0.934 ± 0.09	0.911 ± 0.095	0.873 ± 0.087	0.836 ± 0.091	0.858 ± 0.059	0.884 ± 0.091	0.892 ± 0.12
DCUN1D5 (UniProt Q9BTE7)	0.984 ± 0.048	0.929 ± 0.07	0.918 ± 0.076	0.916 ± 0.077	0.948 ± 0.027	0.883 ± 0.056	0.891 ± 0.069	0.883 ± 0.074
WDR3 (UniProt Q9UNX4)	1.12 ± 0.08	1.15 ± 0.098	1.13 ± 0.061	1.42 ± 0.13	1.81 ± 0.16	1.98 ± 0.2	2.04 ± 0.12	1.974 ± 0.012
